Pf Dd2 growth = blocks in vitro growth of P. falciparum Dd2 | P. falciparum Dd2 growth, SYBR Green, 72 h | Potency, µM (doses to about 28.9 µM), hits mostly inhibitors | 120,000 tested, 4.3% active | AID 1347417; active means well fitted inhibition curve with a large enough effect; further: nearly all actives have a fitted effect of over 65% in size
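Readout: SYBR Green fluorescence, 485 nm excitation, 535 nm emission, after ~16 h lysis at 37C. Before that, Dd2-infected red cells (2.5% hematocrit) grew 72 h with compound, 29 uM top final concentration.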
A number is an active result; – = inactive; [ ] = remark or other dose. Shown is part of a subset that was picked to be rich in hits.

SMILES	Pf Dd2 growth
CN(C)CCN(C)CC[C@H]1CN(C(=O)C(C)(C)C)CC[C@H]1CC(=O)O	–
Cc1cc2cc(-c3c(C)noc3C)nc(NC3CCN(C)CC3)c2o1	10µM
COc1ccccc1C(=O)N1CCC(c2c[nH]c3ccccc23)(c2c[nH]c3ccccc23)CC1	3.5µM
CN1C[C@@H]2CCCN3CCC[C@@H]([C@H]23)[C@H]1CCCC(=O)NCCN1CCOCC1	–
O=C1CCN(S(=O)(=O)c2ccccc2)CCCN(Cc2ccc3cc[nH]c3c2)CCN1	5.01µM
O=C(CC1CCCCC1)Nc1cccc(-c2nnc3n2CCCC3)c1	–
O=C(CCC1CCN(C(=O)c2ccccc2F)CC1)NCC1CCCCC1	–
COc1cc(CN2CCc3nc(N4CCN(c5ccccc5F)CC4)ncc3C2)ccc1OC(C)C	–
COc1ccc(NC(=O)N2CCCC2c2nc(C3CCOCC3)no2)cc1 (centres undefined)	–
CCc1ncc(C(=O)N2CCN(c3ccc(Cl)c(Cl)c3)CC2)cn1	–
Cc1ccc(C)c(NC(=O)N2CC(n3cc(COc4ccccc4)nn3)C2)c1	–
COc1ccc2nc([C@H]3CCN(CCCc4ccccc4)C3)[nH]c2c1	11µM
O=C1NC2(CCCN(C(=O)c3ccc(F)cc3)C2)COc2ccccc21 (centres undefined)	–
COC(=O)Cc1c(C)c2ccc3c(c2oc1=O)CN(Cc1ccc(C)cc1)CO3	11µM
O=C(C1CCc2ncc(-c3ccsc3)n2C1)N1CCN(c2ccccn2)CC1 (centres undefined)	–
COc1cccc(CN2CCCOCCNC(=O)CC2)c1OC	–
Cn1cccc1CN1CCC2(CC1)COc1ccccc1C(=O)N2	5.6µM
CCN(CC)C(=O)N1CC(Oc2ccc(-c3noc(COC)n3)cc2)C1	–
Cc1nnc(N2CCC(CO)(CN3CCCC3)CC2)c2ccccc12	–
Clc1ccccc1-c1noc(-c2nc(-c3ccncc3)no2)n1	–
CCCc1noc(-c2cccn3c(CNC(=O)C4CC4)nnc23)n1	–
COc1ccc(NC(=O)Cn2cccc2-c2nc(-c3ccc(F)cc3)no2)cc1Cl	11µM
COc1ccc(-c2onc(C)c2C(=O)NC2CCCc3ccccc32)cc1 (centres undefined)	–
O=C(c1ccccc1)N1CCn2c(nnc2-c2ccncc2)C1	–
Cn1cccc1CN1CCC(C2CCN(S(C)(=O)=O)CC2)C1 (centres undefined)	–
SMILES	Pf Dd2 growth
COc1cc(Cl)c(C)cc1NC(=O)Cn1cc(S(=O)(=O)N2CCN(c3ccccc3F)CC2)c2ccccc2c1=O	11.2µM
O=[S+]1([O-])NCC2(CCN(CC3CCCCC3)C2)Nc2ccccc21 (centres undefined)	4.5µM
O=C(O)c1ccc(CN2C[C@@H]3OCC(=O)N(c4ccccc4)[C@@H]3C2)cc1	–
CCn1ncc(C(=O)N2C[C@@H](COC)[C@H](c3nc(C)no3)C2)c1C	–
NC[C@H]1O[C@H](Cc2cc(-c3cccc(O)c3)on2)CC[C@@H]1O	–
O=C(Cn1c(-c2cccs2)cc2ccccc21)NCCCN1CCN(c2ccccc2F)CC1	8.91µM
COc1cccc(Cn2c(=O)c3ccnn3c3ccc(C(=O)O)cc32)c1	–
COc1ccc(-c2nc3c([nH]2)CC(C)(C)CNC3=O)cc1OC	–
COc1ccc(NC(=O)Cn2c(N3CCc4ccccc4C3)nc(C)cc2=O)cc1OC	–
O=C(/C=C/c1cn(CC(O)CN2CCCCCC2)c2ccccc12)c1ccccc1 (centres undefined)	10µM
CCN(C(=O)c1cc2c(=O)oc3ccccc3c2s1)c1cccc(C(F)(F)F)c1	–
COc1cccc(C(=O)NC2CCCN(c3cc(-c4ccc(F)cc4)[nH]n3)C2)c1OC (centres undefined)	–
Cc1cc(C)c(NS(=O)(=O)c2ccc3c(c2)CC(C)N3C(=O)C2CCC2)c(C)c1 (centres undefined)	–
N#Cc1ccc2nc([C@H]3CCN(Cc4ccccc4)C3)[nH]c2c1	–
CN1CCN([C@H]2CCN(C(=O)c3c(Cl)cnn3C)C[C@H]2CCC(=O)O)CC1	–
CCn1ccnc1CN(C)C(=O)c1cc(COc2ccccc2)[nH]n1	–
O=C(c1cnccn1)N1CCCC2(COc3ccccc3[S+](=O)([O-])N2)C1 (centres undefined)	–
CCN(Cc1cnn(C)c1)C(=O)c1coc(COc2cccc(C(F)(F)F)c2)n1	–
COc1ccc(NC(=O)N2Cc3[nH]cnc3C[C@H]2c2nc(-c3ccccc3)no2)cc1	–
COc1ccccc1N1CCN(c2ncc3c(n2)CCN(Cc2ccccc2C)C3)CC1	–
COCCNC(=O)C(=O)NCC(c1cccnc1)N1CCN(c2ccccc2OC)CC1 (centres undefined)	–
O=C1CC2CCCC(C1)N2C(=O)C1CCCC1	–
O=C(c1ccccc1F)N1CCC(N2CC3CC(C2)[C@H]2CCCC(=O)N2C3)CC1 (some centres undefined)	–
CN(C)C(=O)N1CCC2(CC1)CN(C(=O)c1cccc3[nH]ccc13)Cc1ccccc1O2	–

Assay outcomes (PubChem BioAssay)
